Screening results from PubChem BioAssay.
Shown are actives, neighbours in structure and some others; about 6.9% of the full set was active somewhere.
PLK1 PBD block: inhibitors of human PLK1 polo-box domain binding; AID 720504; P53350; Plk1 PBD binding of FITC phosphopeptide, fluorescence polarization; 360,000 tested, 2.8% active; Potency, µM, for the others: max response, negative = inhibition, hits mostly inhibitors; further: series mostly up to about 57 µM; on the % scale 0 is the no-effect control and ±100 the full control effect; nearly all actives have a fitted effect of over 65% in size
BAZ2B inh: blocks human BAZ2B; Q9UIF8; 360,000 tested, 4.4% active; AID 504333; AlphaScreen BAZ2B-H3K14Ac peptide displacement; Potency, µM (doses to about 114 µM), inactives show at the highest dose activity change, negative = inhibition, hits mostly inhibitors; further: on the % scale 0 is the no-effect control and ±100 the full control effect; nearly all actives have a fitted effect of over 60% in size
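Complex of BAZ2B and biotin-H3K14Ac (50 nM apiece) forms over 30 min at RT, then faces library compounds up to 110 uM for another 30 min; AlphaScreen beads added, 20 min dark incubation, luminescence read.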
JMJD2A Tudor: blocks the human JMJD2A Tudor domain; AlphaScreen JMJD2A-Tudor / H3K4me3 peptide binding; O75164; 390,000 tested, 4.4% active; AID 504339; Potency, µM (titrated, usually from 114 µM), inactives show at the top dose activity change, negative = inhibition, usual class: inhibitors; further: on the % scale 0 is the no-effect control and ±100 the full control effect; nearly all actives have a fitted effect of over 50% in size
VDR inhibitor: blocks the human vitamin D receptor. P11473. VDR-SRC2-3 peptide fluorescence polarization, 2 h. Potency, µM, for inactives: max response, negative = inhibition, actives largely listed as inhibitors. 400,000 tested, 0.93% active; further: on the % scale 0 is the no-effect control and ±100 the full control effect
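VDR–SRC2-3 interaction, FP format. Cmpds 23 nl via pintool, brief spin, 2 h ambient incubation.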
HP1b binding inh: inhibitors of HP1-beta chromodomain binding to methylated histone tails; AlphaScreen HP1-beta / biotin-H3K9me3 peptide binding; 390,000 tested, 0.56% active; AID 540317; Potency, µM (series often up to 114 µM), without a hit: at the top dose activity change, negative = inhibition, actives largely listed as inhibitors; further: nearly all actives have a fitted effect of over 70% in size
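HP1-beta protein (50 nM final) preincubated 30 min at room temperature with biotinylated H3(1-18)K9me3 peptide (50 nM) in PBS pH 7.4, 0.01% Tween-20, then compound added for 30 min. AlphaScreen streptavidin donor/nickel chelate acceptor beads (10 ug/mL final), 30 min dark, luminescence read.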
L3MBTL1 inh: L3MBTL1 (human) inhibition | AID 485360 | Q9Y468 | Potency, µM (doses to about 57.1 µM), without a hit: top-dose activity, negative = inhibition, actives largely listed as inhibitors | AlphaScreen L3MBTL1–H3K9me1 peptide binding | 230,000 tested, 0.66% active; further: on the % scale 0 is the no-effect control and ±100 the full control effect; nearly all actives have a fitted effect of over 60% in size
Target sequence (Q9Y468 whole entry, looked up): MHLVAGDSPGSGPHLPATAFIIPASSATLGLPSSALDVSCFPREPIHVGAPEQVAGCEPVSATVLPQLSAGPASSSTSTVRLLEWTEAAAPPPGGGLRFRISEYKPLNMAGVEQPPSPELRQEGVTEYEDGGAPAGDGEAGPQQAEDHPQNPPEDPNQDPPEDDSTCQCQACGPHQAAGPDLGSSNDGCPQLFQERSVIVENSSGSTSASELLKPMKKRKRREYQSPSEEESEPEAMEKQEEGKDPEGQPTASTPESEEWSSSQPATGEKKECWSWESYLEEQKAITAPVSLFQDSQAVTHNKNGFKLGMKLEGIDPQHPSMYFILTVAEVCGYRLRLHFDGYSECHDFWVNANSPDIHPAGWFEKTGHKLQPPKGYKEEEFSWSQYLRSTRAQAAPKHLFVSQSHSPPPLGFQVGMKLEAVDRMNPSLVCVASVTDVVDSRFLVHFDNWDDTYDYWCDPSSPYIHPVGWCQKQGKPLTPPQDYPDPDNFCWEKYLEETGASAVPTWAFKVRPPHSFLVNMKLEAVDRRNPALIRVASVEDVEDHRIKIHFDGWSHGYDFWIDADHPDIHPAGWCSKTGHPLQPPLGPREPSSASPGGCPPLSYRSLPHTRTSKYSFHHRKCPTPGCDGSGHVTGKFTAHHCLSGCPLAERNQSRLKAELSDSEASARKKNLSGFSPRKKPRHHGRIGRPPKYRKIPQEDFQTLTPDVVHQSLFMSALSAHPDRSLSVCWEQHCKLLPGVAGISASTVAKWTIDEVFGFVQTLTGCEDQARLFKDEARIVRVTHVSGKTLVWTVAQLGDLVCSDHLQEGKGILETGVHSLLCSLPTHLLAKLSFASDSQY
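First, the protein-peptide complex forms for 30 min at room temperature (L3MBTL1 50 nM, biotinylated H3K9me1 peptide 75 nM). Next, compounds are pin-transferred and incubated 30 min. Finally, AlphaScreen beads are added and read after 30 min.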
* hit, by the source's call; ? = inconclusive; . = no result shown; [ ] = another dose, or the depositor's remark. The call rests on the fitted dose curve; in most records, active means well fitted curve in the direction sought with a large enough effect; inconclusive means small, poorly fitted or top-dose-only effect, or another doubt; inactive means no such curve, though single readings can be large; an effect the other way counts as inactive or inconclusive. Potency means the concentration at half of the fitted maximal effect.

SMILES | PLK1 PBD block | BAZ2B inh | JMJD2A Tudor | VDR inhibitor | HP1b binding inh | L3MBTL1 inh
Cc1c(C(=O)N2CCCc3ccccc32)oc2ccc(S(=O)(=O)N3CCOCC3)cc12 | -13% | -35% | ? | -21% | -14% | 0%
O=C(/C=C/C(=O)N1CCc2ccccc2C1)N1CCc2ccccc2C1 | -6% | -14% | -15% | 8% | 28% | .
CC(=O)c1ccccc1NS(=O)(=O)c1cc2c(cc1C)NC(=O)CO2 | . | 6% | 1% | 7% | 29%[57 µM] | .
COc1ccc(-c2nnc(NC(=O)C3=COCCO3)o2)cc1 | -4% | 28µM* | -10% | 0% | 16% | -15%
CCOC(=O)c1c(C)c(-c2ccccc2)n(CC(=O)NC2CCCCC2)c1C | . | -14% | -3% | 1% | 42% | .
CC(NC(=O)/C(C#N)=C/c1ccc(Cl)c([N+](=O)[O-])c1)c1ccccc1 (stereo unspecified) | 12µM* | ? | ? | ? | -8% | -12%
COc1ccc(-c2nnc(SCC(=O)NNC(=O)Cc3ccccc3)n2C)cc1OC | 27µM* | 9% | ? | 40µM* | ? | 9%
Oc1ccc2ccccc2c1CNc1ccc(Br)cn1 | 5% | -2% | 0% | -2% | 71% | 13%
S=c1[nH]nc(-c2ccc(Cl)cc2)n1-c1ccc2c(c1)OCCO2 | -11% | -33% | ? | -9% | 14% | -7%
O=C(COC(=O)/C=C/c1ccc(S(=O)(=O)N2CCc3ccccc32)cc1)NC1CCS(=O)(=O)C1 (stereo unspecified) | -10% | -29% | -26% | -5% | 12% | -6%
Cc1nonc1CN(C)C(=O)c1cc(COc2ccc(F)cc2Cl)on1 | -6% | 2% | 34% | -2% | 48% | .
CCOc1c(Br)cc(CNc2ccc3c(c2)OCCO3)cc1OC | -8% | 35µM* | 50µM* | 6% | -81% | .
O=C(O)CCCN1C(=O)/C(=C\C(Cl)=C\c2ccccc2)SC1=S | 11µM* | 50µM* | 50µM* | 135% | ? | .
CCN(CC)CCCN(C(=O)c1ccc(Br)cc1)c1nc(-c2ccc(OC)cc2)cs1 | -1% | 50µM* | 56µM* | 4% | ? | -3%
CN(C)c1ccc(C(=O)OCC(=O)Nc2ccc(S(N)(=O)=O)cc2)cc1 | -18% | . | 56µM* | 17% | ? | 4%
COc1ccc(N2CCN(CCCNC(=O)CCC(=O)N3CCOc4ccc(Cl)cc43)CC2)cc1 | -10% | 32µM* | ? | -10% | -17% | .
CC(=O)c1cc(-c2ccccc2)n(CC(=O)N2CCN(C3CCCC3)CC2)c1C | -29% | 50µM* | 12%[11.4 µM] | -11% | -14% | -6%
CCc1cccc(CC)c1NC(=O)CSc1nnc(C2CC2)n1N | -9% | 7% | -19% | -14% | 27% | 7%
CC1CCCCN1C(=O)CNCc1ccc(F)cc1 (stereo unspecified) | 0% | 79µM* | 3.2µM* | -14% | ? | .
Cc1ccc(NC(=O)COc2coc(CN3CCc4ccccc4C3)cc2=O)c(C)c1 | -10% | -29% | -14% | -25% | 40% | 7%
S=c1nc(-c2cc(Cl)cc(Cl)c2)[nH][nH]1 | 24µM* | -5% | 79µM* | -20% | -1% | 5%
CC(=O)N1CCN(C(=S)Nc2ccc(SC(F)F)cc2)CC1 | 21µM* | . | -27% | -6% | 23% | 6%
Cc1ccc(S(=O)(=O)Nc2cc(=O)[nH]c(SCC(=O)Nc3cccc(C)c3)n2)cc1 | -4% | ? | -7% | 10% | 39% | .
Cc1cc(NC(=O)c2ccco2)c(=O)n(Cc2cccc(C(F)(F)F)c2)c1 | -10% | -10% | -14% | -9% | 6% | .
N=c1c2c(ncn1CCN1CCOCC1)Oc1ccc3ccccc3c1C2c1ccccc1 (stereo unspecified) | -7% | -37% | -18% | -7% | 25% | .
SMILES | PLK1 PBD block | BAZ2B inh | JMJD2A Tudor | VDR inhibitor | HP1b binding inh | L3MBTL1 inh
C#CCOCCOCCOCCNc1nc(N2CCN(C(=O)CCCCCCCCCCNC(=O)[C@H](CCCCN)n3cc(CCO)nn3)CC2)nc(N2CCN(C(=O)CCCCCCCCCCNC(=O)[C@H](CCCCN)n3cc(CCO)nn3)CC2)n1 | -9% | 5% | 89µM* | 9% | ? | -10%
Cc1ccc(Cl)cc1N1CCN(Cc2nnnn2Cc2ccco2)CC1 | -2% | 0% | -15% | -20% | 17% | 3%
O=C(CC1C(=O)NCCN1Cc1ccc(F)cc1)NCCN1CCCc2ccccc21 (stereo unspecified) | -5% | 79µM* | ? | -1% | -9% | -6%
CCOc1ccc2nc3cc(N=Nc4ccc(N)nc4N)ccc3c(N)c2c1 | ? | . | 56µM* | 3% | ? | .
CCOC(=O)C1CCN(S(=O)(=O)c2ccc(Cl)cc2)CC1 | 0% | -4% | 1% | 11% | 11% | .
COc1cc(NC(=O)C(OC(=O)CNC(=O)c2ccccc2)c2ccccc2)cc(OC)c1 (stereo unspecified) | . | . | -12% | . | . | .
O=C(c1cccc(F)c1)N1CCN(C2CCCCC2)CC1 | -4% | 50µM* | 22µM* | 7% | ? | .
O=C(CCSc1ccccn1)c1ccccc1 | ? | -4% | 14% | ? | 38% | -6%
CCN(CCO)C1CC(=O)N(c2ccccc2C)C1=O (stereo unspecified) | -4% | -4% | 40µM* | -8% | 26% | -2%
COc1cccc2cc(C(=O)C3=C(O)C(=O)N(Cc4ccco4)C3c3cccnc3)oc12 (stereo unspecified) | -19% | -6% | 79µM* | ? | 10% | .
O=C(N1CCOCC1)N1CCN(S(=O)(=O)N2CCOCC2)CC1 | -6% | -12% | 0% | 25% | 18% | .
O=C(CCCn1c(=S)[nH]c2ccccc2c1=O)N1CCOCC1 | 0% | ? | 22µM* | 12% | 1% | 6%
Cn1c(SCc2c(F)cccc2Cl)nc2c(c1=O)SCC2 | -5% | 28µM* | ? | -1% | -27% | ?
O=c1ccc(-c2n[nH]c(=S)n2-c2ccc(F)c(Cl)c2)n[nH]1 | -5% | ? | 35µM* | 6% | 16% | 1%
Cc1cccc(CSc2nc3c(c(=O)[nH]2)C(c2cccc(O)c2)CC(=O)N3)c1 (stereo unspecified) | . | -35% | ? | 13% | 3% | .
Cn1cc(C(=O)N/N=C/c2cccc([N+](=O)[O-])c2)c2ccccc21 | -5% | 1% | -20% | 11% | 19% | .
CCC(C)NC(=O)c1cn(-c2cccc(C)n2)cn1 (stereo unspecified) | 2% | 1% | 0% | 5% | 32% | 3%
CCCCn1nc(NC(=O)c2cccc(Cl)c2)c2cc3ccc(C)cc3nc21 | . | 2% | -8% | 7% | 31% | .
Cc1ccc(C(=O)Oc2ccc(/C=C3\C(=N)N4N=C(N5CCOCC5)SC4=NC3=O)cc2)cc1 | 27µM* | -32% | ? | -27% | 14% | -3%
CCOC(=O)c1c(NC(=O)c2ccccc2C(=O)O)sc2c1CCCC2 | -18% | -2% | -17% | -3% | 18% | -2%
O=[N+]([O-])c1ccc(Oc2ccc(C(F)(F)F)cn2)cc1 | -3% | -12% | -6% | -18% | 7% | -5%
